We go through six compounds from PubChem BioAssay (NCATS).

A short description of experiment [1]: Cell Viability - Hek293 (AID 427;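 active = compounds whose dose-response curve shows a full or clear partial loss of cell viability, called from curve shape rather than a numeric limit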;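 also: potency is read from the fitted curve at half-maximal effect; cells exposed to compound for 40 hours at 37 °C before reading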). Conditions: qHTS. In a few lines: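 HEK293 cells in complete medium were exposed to compound for 40 hr at 37 °C, then cellular ATP was read by CellTiter-Glo luminescence. Data were normalized to DMSO (basal) and 100 uM tamoxifen (100% inhibition), and AC50 came from Hill fits.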
Experiment [2] in a line: Cell Viability - NIH 3T3 (AID 541).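 Also: plate controls were DMSO alone for no effect and tamoxifen positive control for full effect; nearly all actives have a fitted effect of over 25% in size.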 Conditions: NIH 3T3 cell viability, qHTS; activity change, negative = cytotoxicity: at 92.2 µM (top of the series). The method in brief: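 Cells seeded at 1000/well, rested 5 hr at 37 °C, then dosed and incubated 40 hr at 37 °C. CellTiter-Glo added, 20 min room temperature, luminescence read. AC50 by Hill fit.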
Experiment [3] can be described thus: Cellular Toxicity (caspase-3) HepG2 (AID 654).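 Also: cells exposed to compound for 16 hours before reading; 0% = DMSO alone and 100% = caspase signal from 100 µM tamoxifen.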 Conditions: HepG2 caspase-3 activation, luminescence, 0% = DMSO only, 100% = tamoxifen; series mostly up to 92.2 µM. The method in brief: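 Caspase 3/7 activation in HepG2 is measured as rising luminescence after a 16 hr treatment at 37 °C. Values are scaled between DMSO basal and 100 uM tamoxifen, and AC50 is fitted with the Hill equation.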

Experiment [4] can be described thus: Cellular Toxicity (caspase-3) Hek293 (AID 664).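 Also: cells exposed to compound for 16 h at 37 °C before readout.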 Conditions: HEK293 caspase-3 activation, DMSO = 0%, 100 µM tamoxifen = 100%; series mostly up to 92.2 µM. The method in brief: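 qHTS, HEK293 (human embryonic kidney), 16 h cpd exposure in complete medium. Caspase-3/7 activation = luminescence increase; normalized to DMSO/100 uM tamoxifen; Hill-fit AC50.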
Experiment [5] in a line: Cellular Toxicity (caspase-3) NIH 3T3 (AID 666).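 Also: caspase signal read after 16 h compound exposure.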 Conditions: NIH 3T3 caspase-3 activation, apoptosis/toxicity, 0% DMSO, 100% is 100 µM tamoxifen; series mostly up to 92.2 µM. The method in brief: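 Cells were plated at 1000 per well and incubated 5 hr at 37°C, then compound was added for 16 hr. Caspase-Glo 3/7 reagent followed for 20 min at room temperature before luminescence was read.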

A short description of experiment [6]: MultiTox-Fluor Cytotoxicity Assay - LYMP1-003 - Live Cells (AID 962).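 Also: 0% = DMSO only and full loss = 92 µM tetraoctylammonium bromide; cytotoxic hits lower the live-cell protease signal.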 Conditions: LYMP1-003 lymphoblastoid cells, MultiTox-Fluor live-cell protease fluorescence; series mostly up to 92.2 µM. In a few lines: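 Acute cytotoxicity is scored as a drop in live-cell protease activity in human lymphoblastoid LYMP1-003 cells after 16 hr compound exposure at 37 C. AC50 values come from Hill-equation modelling of concentration-response data.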

Experiment [7] in a line: Cell Viability - LYMP2-005 (AID 967).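 Also: plate controls were DMSO only for no effect and 92 µM tetraoctylammonium bromide control for full effect.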 Conditions: LYMP2-005 lymphoblastoid cell viability; series mostly up to 92.2 µM. In a few lines:
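CellTiter-Glo luminescence (cellular ATP) read-out; LYMP2-005 lymphoblastoid cells, 2500/well, 5 h pre-incubation, then 24 h compound exposure at 37 C in complete medium. Tetraoctylammonium bromide positive control; AC50 by standard Hill fit.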

A short description of experiment [8]: Cell Viability - LYMP2-009 (AID 968).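 Also: 0% = DMSO alone and the full-kill end = tetraoctylammonium bromide at 92 µM; nearly all actives have a fitted effect of over 55% in size.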 Conditions: LYMP2-009 lymphoblastoid cell viability; series mostly up to 92.2 µM.
The nature of experiment [9]: Cell Viability - LYMP2-017 (AID 972).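 Also: cells exposed to compound for 24 hours at 37 °C; % is scaled to controls: 0 for no effect and ±100 for the full control effect; nearly all actives have a fitted effect of over 55% in size.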 Conditions: LYMP2-017 lymphoblastoid cell viability; series mostly up to 92.2 µM. In a few lines: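 Cytotoxicity is scored as a concentration-dependent drop in cellular ATP in a human lymphoblastoid line after 24 hr treatment at 37 C. Values are AC50s from Hill-equation modelling.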
The nature of experiment [10]: Cell Viability - LYMP2-019 (AID 973).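 Also: 0% = DMSO alone and full effect = 92 µM tetraoctylammonium bromide; nearly all actives have a fitted effect of over 55% in size.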 Conditions: LYMP2-019 lymphoblastoid cell line viability; series mostly up to 92.2 µM. In a few lines:
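Cytotoxicity is scored as a concentration-dependent drop in cellular ATP after cells (2500/well) receive compound for 24 hr at 37 C. Tetraoctylammonium bromide serves as positive control.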

The nature of experiment [11]: Cell Viability - LYMP2-021 (AID 974).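 Also: compound exposure lasts 24 hours at 37 °C; % is scaled to controls: 0 for no effect and ±100 for the full control effect; nearly all actives have a fitted effect of over 55% in size.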 Conditions: LYMP2-021 lymphoblastoid cells viability; series mostly up to 92.2 µM. The method in brief: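 Loss of cellular ATP, measured with a luciferase-based CellTiter-Glo readout, serves as the toxicity signal in human lymphoblastoid cells treated for 24 hours at 37 C. Potency is reported as AC50 from a standard Hill model.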

A short description of experiment [12]: Cell Viability - LYMP2-016 (AID 984). Conditions: LYMP2-016 lymphoblastoid cell viability, qHTS; series mostly up to 92.2 µM. In a few lines: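 Human lymphoblastoid cells (LYMP2-016), 2500/well in complete medium, preincubated 5 hr at 37 C, then compound-treated 24 hr at 37 C. Intracellular ATP read by CellTiter-Glo luminescence after 30 min at room temperature; AC50 from Hill-equation concentration-response fits.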
Background: In qHTS, concentration-response curves come from the screen itself.

The nature of experiment [13]: Cell Viability - LYMP2-022 (AID 987). Conditions: LYMP2-022 lymphoblastoid cell viability; series mostly up to 92.2 µM. The method in brief:
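Cells were seeded at 2500 per well, rested 5 hr at 37 C, and treated with titrated compounds for 24 hr at 37 C. Cellular ATP was then quantified by luciferase luminescence, and AC50 values were derived from Hill-modelled concentration-response curves.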

Experiment [14] can be described thus: Cell Viability - LYMP2-026 (AID 989). Also: % is scaled to controls: 0 for no effect and ±100 for the full control effect; nearly all actives have a fitted effect of over 50% in size. Conditions: LYMP2-026 lymphoblastoid cell viability, qHTS; series mostly up to 92.2 µM. The method in brief: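 Cells are seeded at 2500 per well and held 5 hr at 37 C. Compounds are added in concentration series for 24 hr, then CellTiter-Glo reagent is applied and luminescence read.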
Experiment [15] is described as follows: qHTS assay for small molecule agonists of retinoid X receptor alpha signaling (AID 588544). Conditions: HEK293T RXRa-UAS-bla, beta-lactamase reporter, 18 h; 530 nm emission.
A short description of experiment [16]: qHTS assay for small molecule antagonists of retinoid X receptor alpha signaling (AID 588546).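 Also: cells stimulated with 9-cis-retinoic acid as agonist; % is scaled to controls: 0 for no effect and ±100 for the full control effect.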 Conditions: HEK293T RXRa-UAS-bla, beta-lactamase ratio, antagonist mode; measured here: W530 green channel, cytotoxicity proxy. In a few lines: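 Beta-lactamase reporter inhibition, read as CCF4 fluorescence ratio (ex 405, em 460/530 nm) after 2 h at RT. HEK293T UAS-bla cells, 2500/well, were stimulated with 9-cis-RA at 500 or 100 nM final alongside test compound for 18 h at 37 C.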

The target in experiment [17] is Voltage-gated inwardly rectifying potassium channel KCNH2 (Homo sapiens) (UniProt Q12809). The experiment in a line: qHTS Assay for Small Molecule Inhibitors of the Human hERG Channel Activity (AID 588834).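 Also: top concentration of the series differs between compounds; % is scaled to controls: 0 for no effect and ±100 for the full control effect; lower thallium flux fluorescence means stronger hERG block; nearly all actives have a fitted effect of over 50% in size.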 Conditions: U2OS BacMam hERG, FluxOR thallium flux fluorescence; series mostly up to 92.2 µM. The method in brief:
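In hERG-transduced U2OS cells, dye-loaded for 1 hr at room temperature in dark, test compounds incubated 10 min at 37 °C before thallium stimulation. AC50 values derived by Hill modelling of concentration-response.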

Experiment [18] is described as follows: qHTS assay for small molecule disruptors of the mitochondrial membrane potential - 5 hr assay (AID 651755; calls by dose curve; also: % is scaled to controls: 0 for no effect and ±100 for the full control effect; nearly all actives have a fitted effect of over 40% in size). Conditions: JC-1-type ratio dye; series mostly up to 92.2 µM. The method in brief:
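Seed HepG2 overnight, add compound, incubate 5 hr at 37C and 5% CO2, stain 30 min with Mito-MPS, then measure monomer (490/535 nm) and aggregate (540/590 nm) fluorescence.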

Experiment [19] deals with Peroxisome proliferator-activated receptor alpha (Homo sapiens) (UniProt Q07869). The experiment in a line: qHTS assay for small molecule agonists of the peroxisome proliferator-activated receptor alpha (PPARalpha) signaling pathway (AID 651778). Also: % of control where 0% means no effect. Conditions: PathHunter PPARalpha complementation, chemiluminescence, 6 h; stronger effect = higher value. In a few lines: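 Cells plated at 2,000/well and held overnight at 37 C, 5% CO2, then compound added by pin tool for 6 hr; after PathHunter detection reagent and 60 min at room temperature, chemiluminescence from enzyme complementation was read.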
Chain of Peroxisome proliferator-activated receptor alpha (Homo sapiens) (Q07869 whole entry, looked up): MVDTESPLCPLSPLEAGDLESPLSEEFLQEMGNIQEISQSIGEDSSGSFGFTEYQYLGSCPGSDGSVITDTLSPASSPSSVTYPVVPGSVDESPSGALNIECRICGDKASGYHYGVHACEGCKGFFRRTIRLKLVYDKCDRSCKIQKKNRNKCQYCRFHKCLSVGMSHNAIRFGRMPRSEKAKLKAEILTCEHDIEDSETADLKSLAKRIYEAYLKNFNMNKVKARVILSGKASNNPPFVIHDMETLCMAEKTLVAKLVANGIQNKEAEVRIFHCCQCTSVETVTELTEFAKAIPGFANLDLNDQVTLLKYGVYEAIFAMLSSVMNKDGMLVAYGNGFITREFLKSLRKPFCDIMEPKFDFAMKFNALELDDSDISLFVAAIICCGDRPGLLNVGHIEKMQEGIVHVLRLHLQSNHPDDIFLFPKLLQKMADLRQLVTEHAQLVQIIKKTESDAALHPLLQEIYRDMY

The nature of experiment [20]: qHTS assay for small molecule agonists of the antioxidant response element (ARE) signaling pathway measured by Nrf2-dependant transcriptional activity (AID 720636; active = well fitted curve in the direction sought with a large enough effect in the repeat runs; an effect the other way counts as inactive or inconclusive;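 also: HepG2 cells with an ARE-driven luciferase reporter; % of control where 0% means no effect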). Conditions: ARE-luc HepG2, Nrf2 luciferase reporter, 16 h; series mostly up to 92.4 µM. The method in brief:
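We exposed ARE-luc HepG2 cells, seeded in assay medium with 1% dialyzed FBS and allowed 6 hr to adhere, to test compounds overnight (16 hr, 37 C) before measuring luciferase with ONE-Glo.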

Molecules are shown by their SMILES. Several values for one entry are separate records, joined by “and”; a condition that tells them apart may be missing. Identical values can stand only once. Results filed as inconclusive are left out. Activity calls are given as the source filed them. Unless noted, calls follow the shape of the dose curve; as a rule, active = well fitted curve in the direction sought with a large enough effect; inconclusive = small, poorly fitted or top-dose-only effect, or another doubt; inactive = no such curve, though single readings can be large; an effect the other way counts as inactive or inconclusive.

Chain of Voltage-gated inwardly rectifying potassium channel KCNH2 (Homo sapiens) (Q12809 whole entry, looked up): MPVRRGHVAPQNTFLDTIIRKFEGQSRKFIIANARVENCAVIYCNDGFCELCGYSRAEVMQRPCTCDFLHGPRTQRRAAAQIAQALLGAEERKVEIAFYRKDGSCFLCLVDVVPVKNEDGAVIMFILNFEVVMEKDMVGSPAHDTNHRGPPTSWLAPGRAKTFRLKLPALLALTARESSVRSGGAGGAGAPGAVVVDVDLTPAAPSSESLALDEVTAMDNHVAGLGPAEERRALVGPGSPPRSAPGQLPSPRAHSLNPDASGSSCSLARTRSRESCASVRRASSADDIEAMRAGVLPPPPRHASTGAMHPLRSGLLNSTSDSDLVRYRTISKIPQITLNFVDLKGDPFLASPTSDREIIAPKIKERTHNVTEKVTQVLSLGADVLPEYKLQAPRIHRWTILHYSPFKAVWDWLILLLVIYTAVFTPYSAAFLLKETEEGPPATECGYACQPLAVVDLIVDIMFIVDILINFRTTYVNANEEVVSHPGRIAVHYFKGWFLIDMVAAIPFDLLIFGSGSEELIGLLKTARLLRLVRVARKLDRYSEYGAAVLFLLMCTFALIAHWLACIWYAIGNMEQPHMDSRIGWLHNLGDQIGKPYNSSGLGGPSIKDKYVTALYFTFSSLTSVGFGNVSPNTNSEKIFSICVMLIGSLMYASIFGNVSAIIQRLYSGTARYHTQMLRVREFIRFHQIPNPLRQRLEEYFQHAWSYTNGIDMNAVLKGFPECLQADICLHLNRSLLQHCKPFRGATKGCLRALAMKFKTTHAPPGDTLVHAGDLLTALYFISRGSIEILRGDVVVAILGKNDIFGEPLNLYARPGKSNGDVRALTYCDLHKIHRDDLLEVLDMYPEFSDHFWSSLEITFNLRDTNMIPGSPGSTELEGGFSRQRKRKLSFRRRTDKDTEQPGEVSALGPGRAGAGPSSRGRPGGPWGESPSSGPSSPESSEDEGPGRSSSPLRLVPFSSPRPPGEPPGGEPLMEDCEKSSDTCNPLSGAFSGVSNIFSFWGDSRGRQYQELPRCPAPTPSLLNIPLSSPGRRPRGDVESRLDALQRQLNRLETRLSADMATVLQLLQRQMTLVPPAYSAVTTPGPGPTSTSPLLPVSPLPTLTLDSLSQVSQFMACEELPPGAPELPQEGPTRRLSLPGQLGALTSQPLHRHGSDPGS

As for `O=C(Cl)/C=C/C(=O)Cl`, in experiment [1], the Potency was > 92 µM (inactive). In addition, the activity change, negative = cytotoxicity in experiment [2] is 9.76% (inactive). Further, the compound was called inactive in [3], in experiment [4], in [5] and in experiment [20]. Further, the Potency entry in [6], in [7], in [8], in [9], in [10] and in experiment [11] was “inactive” throughout. For the same compound, the Potency entry in experiment [12], in experiment [13], in experiment [14], in experiment [17] and in [18] was “inactive” in each case. Besides, the max response in experiment [15] is -9%; in experiment [16], -3.67%; in experiment [19], -3.04% (inactive).

With `O=C(Cl)C(Cl)(Cl)Cl`, the Potency in experiment [1] was > 92 µM (inactive). Also, the activity change, negative = cytotoxicity in experiment [2] is 1.81% (inactive). The compound was classed as inactive in [3], in [4], in experiment [5] and in [20]. For the same compound, the Potency entry in [6], in experiment [7], in experiment [8], in experiment [9], in experiment [10] and in experiment [11] was “inactive” in each case. In addition, the Potency result in experiment [12], in experiment [13], in [14], in experiment [17] and in experiment [18] was “inactive” each time. Further, the max response was 2.41% in experiment [15], 2.3% in experiment [16] and -1.02% (inactive) in experiment [19].

Consider `C=C(C)C#N`, for which the Potency in experiment [1] was > 92 µM (inactive). Also, the activity change, negative = cytotoxicity in [2] is -26.6% (inactive). Besides, the compound was classed as inactive in experiment [3], in [4], in experiment [5] and in [20]. Besides, the Potency result in experiment [6], in [7] and in experiment [17] was “inactive” in each case. Besides, the max response in experiment [15] is 5.57% and -6.47%; in experiment [16], 2.43% and -11.4%; in [19], -3.42% (inactive) and 0.836% (inactive).

Turning to `ClC(Cl)=C(Cl)Cl`, the Potency in [1] is > 92 µM (inactive). The activity change, negative = cytotoxicity in [2] is -22.9% (inactive) and 3.64% (inactive). For the same compound, the compound was called inactive in [3], in experiment [4], in experiment [5] and in [20]. In addition, the Potency result in [6], in [7], in [8], in experiment [9], in [10] and in experiment [11] was “inactive” throughout. For the same compound, the Potency entry in [12], in experiment [13], in [14], in experiment [17] and in [18] was “inactive” each time. The max response in [15] is 4.54% and -3.27%; in experiment [16], -6.82% and -0.572%; in [19] it was -0.144% (inactive) and -2.45% (inactive).

Turning to `CC(=O)[O-].CC(=O)[O-].O.O.O.[Pb+2]`, the Potency in experiment [1] was > 92 µM (inactive). Moreover, in experiment [2], the activity change, negative = cytotoxicity was 11.5% (inactive) and -1.35% (inactive). Also, the compound was classed as inactive in experiment [3], in experiment [4], in [5] and in [20]. Besides, the Potency entry in [6], in [7], in experiment [8], in experiment [9], in experiment [10] and in [11] was “inactive” each time. The Potency entry in experiment [12], in experiment [13], in experiment [14], in experiment [17] and in experiment [18] was “inactive” throughout. The max response was -8.91% and -19.7% in experiment [15]; -8.42% and -6.15% in [16]; -4.64% (inactive) and -4.52% (inactive) in experiment [19].

Consider `BrCCBr`, for which the Potency in experiment [1] was > 92 µM (inactive). The activity change, negative = cytotoxicity in [2] was -25.3% (inactive). In addition, the compound was classed as inactive in experiment [3], in experiment [4], in [5] and in experiment [20]. The Potency result in experiment [6], in experiment [7], in experiment [8], in experiment [9], in experiment [10] and in experiment [11] was “inactive” each time. The Potency entry in [12], in [13], in experiment [14], in experiment [17] and in experiment [18] was “inactive” throughout. The max response in experiment [15] is -0.875% and -18.5%; in experiment [16], -10.6% and -9.29%; in experiment [19], -2.04% (inactive) and -4.02% (inactive).
